Screening results deposited in PubChem BioAssay by National Center for Advancing Translational Sciences (NCATS).
GoLoco inh red – inhibitors of human Gai1-RGS12 GoLoco interaction (red fluorophore) | P63096 | Gai1:RGS12 GoLoco peptide FP, rhodamine, 10 min | Potency, µM (doses to about 61.6 µM), inactives show top-dose activity, negative = inhibition, actives largely listed as inhibitors | 230,000 tested, 0.44% active; active = well fitted inhibition curve with a large enough effect, not every such curve was filed as active; inactive = no such curve, though single readings can be large or run the other way; note: nearly all actives have a fitted effect of over 30% in size
Tau fibril FP – inhibitors of human tau fibril formation; P10636; K18 P301L tau heparin fibrillization, Alexa594 FP, 6 h; Potency, µM (series often up to 57.7 µM), for the others: at the top dose activity, negative = inhibition, actives largely listed as inhibitors; 280,000 tested, 0.39% active; AID 1468; note: nearly all actives have a fitted effect of over 55% in size
Target sequence (P10636 561-689 P618L limits assumed): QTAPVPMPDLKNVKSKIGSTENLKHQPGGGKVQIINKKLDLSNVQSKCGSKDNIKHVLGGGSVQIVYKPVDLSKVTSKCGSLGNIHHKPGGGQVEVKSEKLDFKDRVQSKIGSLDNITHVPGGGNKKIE
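Quantitative HTS format: compounds meet 15 uM recombinant K18 P301L tau and Alexa 594-tau tracer in 100 mM sodium acetate pH 7; 20 uM heparin triggers fibrillization at 37 C over 6 hr; FP gives the signal.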
TR SRC2 fluor cs – Texas Red fluorescence interference in TRb-SRC2 counter-screen | TRb/SRC2 Texas Red total fluorescence interference | Potency, µM (series often up to 106 µM), for the others: at the top dose fluorescence change, negative = quenching | 280,000 tested, 0.29% active; active = well fitted curve in either direction with a large enough effect; inconclusive = small, poorly fitted or top-dose-only effect
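Human TRβ ligand-binding domain (0.6 uM) and Texas Red SRC2 peptide (20 nM) in Tris buffer with 1 uM T3 and 5% DMSO were incubated with pinned compound for 5 hr at ambient temperature. Total fluorescence was computed as S + 2P (555/632 nm).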
Tau fluor cs – counter-screen for tau fibril formation inhibitors. 280,000 tested, 0.93% active. Potency, µM (highest dose often 57.7 µM), for the others: at the highest dose activity change, negative = decrease. tau K18 P301L Alexa594 fluorescence, heparin fibrillization. AID 1463; note: nearly all actives have a fitted effect of over 55% in size
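Human tau K18 P301L (15 uM unlabeled, 0.24 uM Alexa 594-labeled) in 100 mM sodium acetate pH 7 with 20 uM heparin, 6 hr at 37 C. ThT 30 uM added, 1 hr ambient; Alexa 594 FP and total fluorescence read at 555/632 nm.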
TRb SRC2 PPI – TRbeta-SRC2 interaction inhibition. P10828. TRbeta-SRC2 peptide binding, fluorescence polarization; receptor liganded with 1 µM T3. Potency, µM (doses to about 106 µM), without a hit: top-dose activity change, negative = inhibition, usual class: inhibitors. 280,000 tested, 0.065% active;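 note: plate controls were bound peptide for no effect and peptide without receptor for full effect; nearly all actives have a fitted effect of over 50% in size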
Target sequence (P10828 whole entry, looked up): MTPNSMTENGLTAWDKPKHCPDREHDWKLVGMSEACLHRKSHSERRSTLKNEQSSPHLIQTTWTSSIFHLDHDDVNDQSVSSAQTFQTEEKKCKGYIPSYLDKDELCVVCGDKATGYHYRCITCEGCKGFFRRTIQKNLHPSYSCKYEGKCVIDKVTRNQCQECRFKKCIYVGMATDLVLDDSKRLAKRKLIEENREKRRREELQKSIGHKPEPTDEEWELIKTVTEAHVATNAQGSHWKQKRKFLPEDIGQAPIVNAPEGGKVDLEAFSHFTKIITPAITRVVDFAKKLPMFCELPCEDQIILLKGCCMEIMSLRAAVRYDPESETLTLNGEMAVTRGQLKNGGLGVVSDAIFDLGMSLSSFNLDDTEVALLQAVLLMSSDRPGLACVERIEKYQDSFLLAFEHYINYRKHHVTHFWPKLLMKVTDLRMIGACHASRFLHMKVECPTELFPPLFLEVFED
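Fluorescence polarization of 20 nM Texas Red SRC2 peptide with 0.6 uM human TRb ligand-binding domain, in Tris buffer with 1uM T3 and 5% DMSO. Incubated 5 hr ambient; normalized to unbound and bound controls.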
Tau ThT inhib – blocks human tau fibril formation measured by thioflavin T. P10636. recombinant tau K18 P301L (four-repeat tau fragment), heparin-induced fibrillization, ThT fluorescence. Potency, µM (doses to about 57.4 µM), without a hit: top-dose activity, negative = inhibition, actives largely listed as inhibitors. 270,000 tested, 2.1% active. AID 1460; note: nearly all actives have a fitted effect of over 55% in size
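Heparin-induced (20 uM) aggregation of recombinant human K18 P301L tau, 15 uM unlabeled with 0.24 uM labeled, pH 7 acetate buffer, 6 hr at 37 C with compound. Fibrils quantified by 30 uM ThT fluorescence after 1 hr ambient incubation.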
Starred values were filed as active, the others as inactive; ? = inconclusive; . = no result shown; [ ] = another dose, or the depositor's remark. An excerpt weighted towards active compounds, which were near 3.2% of everything screened. Unless noted, calls come from the whole dose curve; as a rule, active = well fitted curve in the direction sought with a large enough effect; inconclusive = small, poorly fitted or top-dose-only effect, or another doubt; inactive = no such curve, though single readings can be large; an effect the other way counts as inactive or inconclusive. Unless noted, % is set by controls: 0 for no effect and ±100 for the full control effect; potency is the fitted concentration of half-maximal effect.

SMILES | GoLoco inh red | Tau fibril FP | TR SRC2 fluor cs | Tau fluor cs | TRb SRC2 PPI | Tau ThT inhib
CCCN(C(=O)Cn1cnc2onc(-c3ccc(F)cc3)c2c1=O)c1cccc(Cl)c1 | . | -14% | 178µM*[quencher] | -11% | -16% | 6%
CCOC(=O)c1c(NC(C)=O)c2c3c(sc2n1Cc1nc(-c2cccc(Cl)c2)oc1C)CCCC3 | . | 0% | -23% | -17% | -1% | -11%
O=C(Nc1ccc(F)cc1)Nc1ccccc1NS(=O)(=O)c1cccs1 | . | -11% | 1% | ? | 0% | -10%
CN(C)/C=C(\C=N\OCc1ccc(Cl)cc1Cl)C(=O)Nc1ccc(Cl)c(Cl)c1 | 2% | -7% | -2% | 16µM*[quencher] | -10% | ?
COc1ccc(C(=O)c2sc3nc4c(c(C(F)(F)F)c3c2N)CN(C(C)=O)CC4)cc1OC | . | 4% | -2% | -10% | 7% | 14µM*
CC1(C)OC[C@@H]2O[C@@]3(C(=O)O)OC(C)(C)O[C@H]3[C@@H]2O1 | . | . | 5%[201 µM] | . | 2%[201 µM] | .
O=C(c1ccc(CS(=O)(=O)c2c(Cl)cccc2Cl)o1)N1CCN(c2ccccc2)CC1 | . | 6% | 6.3µM*[quencher] | -23% | -24% | -7%
CN(C)Cc1ccccc1-c1cncnc1NCc1cccnc1 | -2% | 2% | -2% | 5% | 2% | -10%
CN1/C(=C/C=N/NC(=O)c2ccc([N+](=O)[O-])cc2)C(C)(C)c2ccccc21 | 76% | -6% | -9% | ? | 3% | 6.3µM*
O=C(O)c1cc(-c2ccc(/C=C3\NC(=O)N(c4ccccc4)C3=O)o2)ccc1Cl | -3% | -17% | -4% | -25% | -2% | ?
O=C(N/N=C/c1cccc(OC(=O)c2ccc3c(c2)OCO3)c1)c1cncc(Br)c1 | 63% | ? | -14% | ? | ? | ?
Cn1c(N)c(C(=O)COC(=O)c2cc(-c3ccco3)nc3ccccc23)c(=O)n(C)c1=O | -2% | 2% | -8% | ? | 11% | ?
O=C(NC1=NCCS1)c1cc(-c2ccc(-c3ccccc3)cc2)nc2ccccc12 | 6% | 28µM* | 3% | -23% | 8% | -5%
CCN1CC=C2C(C#N)=C(N)C(C#N)(C#N)C(c3cc(Cl)ccc3Cl)C2C1 (configuration not stated) | 26% | ? | 9% | -25% | -14% | 13µM*
O=C(c1cnccn1)N1CCC2(CCCN(c3cccc(-c4ccccc4)c3)C2)CC1 | 93% | . | . | . | . | .
Oc1c(Cl)cc(Cl)cc1Sc1cc(Cl)cc(Cl)c1O | 11% | 0% | ? | ? | ? | 14µM*
COc1ccccc1N1CCN(C(=O)CCc2nnc3n(C)c(=O)c4sccc4n23)CC1 | . | -5% | 22µM*[quencher] | -9% | ? | -10%
CC(C)c1ccc(S(=O)(=O)c2cnc(SCC(=O)Nc3cccc(C(F)(F)F)c3)nc2N)cc1 | . | 13µM* | 4% | ? | 15% | ?
c1cc(CN2CCCNCCNCCCNCC2)ccc1CN1CCCNCCNCCCNCC1 | . | . | 1% | . | 1% | .
CCN(CC)c1ccc(/C=N/NC(=O)c2ccc(Br)o2)cc1 | -15% | 12% | -8% | ? | 5% | 3.2µM*
OC[C@@H]1O[C@H](OC2[C@@H](O)[C@@H](O)[C@@H](O)O[C@@H]2CO)[C@H](O)[C@@H](O)[C@@H]1OC1O[C@H](CO)[C@@H](O)[C@H](O)[C@@H]1O (some centres not stated) | . | . | -7% | . | -5% | .
O=C(Oc1cccc(C(=S)N2CCOCC2)c1)c1cccc([N+](=O)[O-])c1 | 2% | 2% | 0% | ? | -7% | ?
N#CC1=C(N)C2=CCCC[C@H]2[C@H](c2ccc(Br)cc2)C1(C#N)C#N | 39% | ? | 5% | ? | -4% | 14µM*
CCOC(=O)c1c(NC(=O)CSc2cn(CCNC(=O)c3ccccc3F)c3ccccc23)sc2c1CCC2 | . | -14% | -16% | -25% | 10% | -6%
O=C(N/N=C/c1cccc(Oc2ccc([N+](=O)[O-])cc2[N+](=O)[O-])c1)c1cncc(Br)c1 | -2% | 4% | 4% | 8.9µM*[quencher] | 0% | ?
SMILES | GoLoco inh red | Tau fibril FP | TR SRC2 fluor cs | Tau fluor cs | TRb SRC2 PPI | Tau ThT inhib
CC(=O)Oc1ccc2c(c1)CCC1C2CC[C@]2(C)C(=O)CCC12 (some centres not stated) | 6% | 0% | -3% | -12% | -2% | -9%
COc1ccccc1CNS(=O)(=O)c1ccc2[nH]c3c(c2c1)CCCCC3 | . | ? | ? | 16µM*[quencher] | -5% | -9%
CCCc1ccc(OCC(=O)Nc2sc3c(c2C(=O)OCC)CCC(C(C)(C)C)C3)cc1 (configuration not stated) | . | 2% | 10µM*[quencher] | -1% | ? | -9%
NC(=O)C1c2ccccc2CCc2ccccc21 | . | . | -2% | . | 7% | .
COc1ccc(Nc2nc(Nc3ccc(OC)cc3OC)nc(N3CCOCC3)n2)c(OC)c1 | . | 3% | -3% | 2.8µM*[quencher] | 3% | ?
C=CCN1C(=O)C(CC(=O)O)SC1=Nc1ccc(N=Nc2ccccc2)cc1 (configuration not stated) | 8% | 7% | -3% | -16% | -2% | 11µM*
COC/C=C/C1=CC2=CC(=O)C(C)(OC(=O)C3CCCC3)C(=O)C2=CO1 (configuration not stated) | 16% | 10µM* | -2% | ? | 5% | 25µM*
Clc1ccc(C[n+]2csc3ccccc32)cc1 | -2% | ? | -1% | -12% | -9% | 22µM*
CCCCCC/C(C)=C1/SC(=S)NC1=O | 14% | 0% | -2% | -14% | -6% | -20%
COC(=O)c1cc(C)nc2c1c(=O)nc(SCc1ccccc1C)n2C1CC1 | . | 0% | -2% | 0% | -2% | -5%
CCOC(=O)c1cccc(NC(=O)N2CC=C(c3c[nH]c4ccccc34)CC2)c1 | . | -6% | 0% | 13µM*[quencher] | -2% | ?
c1ccc2c3c([nH]c2c1)-c1[nH]ncc1CC3 | -5% | ? | -1% | ? | 1% | ?
COc1ccc(C2NC3=C(CCCC3)C(C#N)(C#N)C2(C#N)C#N)cc1 (configuration not stated) | 169% | ? | 16% | ? | ? | 25µM*
CCc1ccc(N2CSC3=C(C#N)C(c4cccs4)CC(=O)N3C2)cc1 (configuration not stated) | -21% | ? | -1% | -19% | 4% | 13µM*
CN=c1scc(C)n1/N=C/c1ccc(O)cc1 | 1% | 10% | -2% | -25% | -10% | ?
C=CCOC(=O)NC(c1ccc(F)c(F)c1)C(C(C)=O)C(=O)OC (configuration not stated) | -2% | -3% | -3% | -3% | -1% | -3%
COc1cc(C(=O)n2nc(-c3ccco3)nc2NCc2ccc(Cl)cc2)cc(OC)c1OC | . | -11% | -3% | -17% | 1% | -16%
CC[N+]1(C)CCC(=C2c3ccccc3CC(=O)c3sccc32)CC1 (configuration not stated) | -2% | -3% | -2% | 2% | -9% | -5%
CCN(CC)c1nc2ccccc2nc1C(=O)Nc1cc(OC)c(OC)c(OC)c1 | . | 4% | ? | -1% | -19% | -2%
CS(=O)(=O)CCC(C(=O)Nc1cccc(C(F)(F)F)c1)N1Cc2ccccc2C1=O (configuration not stated) | . | -2% | 25µM*[quencher] | -3% | -12% | 7%
C/C=C/C/C=C\CCCCCCCCOC(C)=O | . | . | 1%[201 µM] | . | -1%[201 µM] | .
